Measurements published in PubChem BioAssay AID1159580 (chemical genetic matrix, 2015).
Several values for one entry are separate records, joined by “and”; a condition that tells them apart may be missing. Identical values can stand only once. In all, about 5,500 compounds went through this assay and about 2,000 (36%) were called active. Inconclusive results (about 18%) are left out. Rule as the data show it: active = normalized growth mostly below about 0.91 (no sharp cut-off); inconclusive = no clear call, values can overlap the other calls; inactive = mostly above about 0.92. This is one part of the list.

Assay: chemical genetic growth profiling, strain panel (AID 1159580);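 also: tested at 20 µM; growth read once vehicle control cultures reached saturation at 30 °C; 1 = growth at the plate median or of vehicle wells; lower values mean less growth of the strain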
Details: S. cerevisiae deletion strains, growth OD

Measured: normalized growth

C1CCN2C[C@@H]3C[C@H](CN4CCCC[C@@H]34)[C@H]2C1
inactive: locus YAL013W, strain DEP1, hits give low values 1.04 | locus YAL021C, strain ccr4, hits give low values 0.995 | locus YAL026C, strain drs2, hits give low values 1.02 | locus YAL030W, strain snc1, hits give low values 1.01 | locus YBL061C, strain skt5, hits give low values 0.999 | locus YBR009C, strain hhf1, hits give low values 1 | locus YBR021W, strain FUR4, hits give low values 1.02 | locus YBR023C, strain chs3, hits give low values 1.01 | locus YBR171W, strain sec66, hits give low values 1.01 | locus YBR229C, strain ROT2, hits give low values 0.999 | locus YBR231C, strain swc5, hits give low values 1.03 | locus YBR279W, strain paf1, hits give low values 1.01 | locus YCL011C, strain gbp2, hits give low values 1 | locus YCL016C, strain dcc1, hits give low values 0.991 | locus YCL029C, strain bik1, hits give low values 0.995 | locus YCL061C, strain MRC1, hits give low values 1.01 | locus YCL069W, strain vba3, hits give low values 1.01 | locus YCR088W, strain abp1, hits give low values 1.01 | locus YDL005C, strain med2, hits give low values 1.02 | locus YDL035C, strain GPR1, hits give low values 1.02 | locus YDL040C, strain nat1, hits give low values 1 | locus YDL074C, strain BRE1, hits give low values 1.01 | locus YDL101C, strain DUN1, hits give low values 1.01 | locus YDL134C, strain PPH21, hits give low values 1 | locus YDL185W, strain tfp1, hits give low values 1 | locus YDL192W, strain arf1, hits give low values 1.01 | locus YDR001C, strain nth1, hits give low values 1.01 | locus YDR069C, strain doa4, hits give low values 1.01 | locus YDR101C, strain arx1, hits give low values 1 | locus YDR137W, strain rgp1, hits give low values 1.01 | locus YDR150W, strain NUM1, hits give low values 1.01 | locus YDR159W, strain sac3, hits give low values 1.05 | locus YDR162C, strain NBP2, hits give low values 1.01 | locus YDR195W, strain ref2 0.996 | locus YDR297W, strain sur2, hits give low values 1.03 | locus YDR318W, strain mcm21, hits give low values 1.01 | locus YDR334W, strain swr1, hits give low values 1.01 | locus YDR335W, strain msn5, hits give low values 1.01 | locus YDR388W, hits give low values 0.994 | locus YDR392W, strain spt3, hits give low values 1.02 | locus YDR502C, strain sam2, hits give low values 1.01 | locus YEL003W, strain gim4, hits give low values 1.01 | locus YEL037C, strain rad23, hits give low values 0.994 | locus YEL061C, strain CIN8 (second series), hits give low values 1.01 | locus YEL061C, strain CIN8, hits give low values 1 | locus YER015W, strain faa2, hits give low values 1 | locus YER016W, strain bim1, hits give low values 1 | locus YER110C, hits give low values 0.999 | locus YER111C, strain swi4, hits give low values 0.993 | locus YER155C, strain BEM2 (second series), hits give low values 1.04 | locus YER155C, strain BEM2, hits give low values 1.01 | locus YER167W, strain BCK2, hits give low values 1.03 | locus YFR010W, strain ubp6, hits give low values 1.02 | locus YGL078C, strain dbp3, hits give low values 1 | locus YGL086W, strain mad1, hits give low values 1.01 | locus YGL167C, strain pmr1, hits give low values 1 | locus YGL173C, strain kem1, hits give low values 1.02 | locus YGL227W, strain vid30, hits give low values 1.01 | locus YGL240W, strain doc1, hits give low values 1.04 | locus YGL248W, strain PDE1, hits give low values 1 | locus YGL253W, strain hxk2, hits give low values 1 | locus YGR135W, strain pre9, hits give low values 0.996 | locus YGR252W, strain gcn5, hits give low values 1.02 | locus YHR013C, strain ard1, hits give low values 1.01 | locus YHR027C, strain rpn1, hits give low values 1.01 | locus YHR030C, strain SLT2, hits give low values 1.01 and 1.07 | locus YHR079C, strain IRE1 (second series), hits give low values 1 | locus YHR079C, strain IRE1, hits give low values 1.03 | locus YHR094C, strain hxt1, hits give low values 0.995 | locus YHR129C, strain ARP1, hits give low values 1.01 | locus YHR142W, strain chs7, hits give low values 1 | locus YHR200W, strain rpn10, hits give low values 1 | locus YIL066C, strain RNR3, hits give low values 1.03 | locus YIL073C, strain SPO22, hits give low values 1.02 | locus YIL125W, strain kgd1, hits give low values 1 | locus YIR030C, strain dcg1, hits give low values 1 | locus YJL092W, strain hpr5, hits give low values 1 | locus YJL095W, strain BCK1 (second series), hits give low values 1.01 | locus YJL095W, strain BCK1, hits give low values 1.02 and 1.04 | locus YJL115W, strain asf1, hits give low values 0.993 | locus YJL129C, strain trk1, hits give low values 1 | locus YJL134W, strain LCB3, hits give low values 1.01 | locus YJL154C, strain vps35, hits give low values 1 | locus YJL164C, strain tpk1, hits give low values 0.997 | locus YJL166W, strain qcr8, hits give low values 1.01 | locus YJL168C, strain set2, hits give low values 1 | locus YJL187C, strain SWE1 (second series), hits give low values 1.01 | locus YJL187C, strain SWE1, hits give low values 0.991 | locus YJR043C, strain POL32, hits give low values 1.01
